Only some compounds are listed: those with a hit (about 7.3% of all), similar ones and a draw of the others.
AmpC inh detg = qHTS Inhibitors of AmpC Beta-Lactamase (assay with detergent). AmpC hydrolysis of nitrocefin, absorbance 480 nm, 0.01% Triton. Potency, µM (series often up to 114 µM), for the others: at the highest dose activity change, negative = inhibition, hits mostly inhibitors. actives 0.041% (n = 370,000);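 note: potency is the fitted concentration of half-maximal effect; 0% = no-compound wells and -100% = no-enzyme wells; nearly all actives have a fitted effect of over 25% in size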
Target sequence (P00811 whole entry, looked up): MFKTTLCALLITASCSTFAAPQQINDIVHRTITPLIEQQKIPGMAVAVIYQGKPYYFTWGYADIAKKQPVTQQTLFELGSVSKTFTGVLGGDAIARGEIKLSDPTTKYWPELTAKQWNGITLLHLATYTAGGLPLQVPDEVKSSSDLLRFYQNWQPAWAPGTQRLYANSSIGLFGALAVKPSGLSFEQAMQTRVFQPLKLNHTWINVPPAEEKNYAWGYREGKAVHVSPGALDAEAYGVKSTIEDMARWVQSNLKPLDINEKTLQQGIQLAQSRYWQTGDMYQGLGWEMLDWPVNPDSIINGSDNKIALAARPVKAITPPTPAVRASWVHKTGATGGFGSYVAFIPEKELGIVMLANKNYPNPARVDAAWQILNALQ
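20 mM phosphate pH 7.0 + 0.01% (detergent screen) or 0.0001% Triton X-100; 5.3 nM AmpC reagent; cpd preinc 15 min RT; nitrocefin (800 uM stock) to start; A480 q20 s × 4 min; Activity was normalised to no-enzyme and no-compound control wells.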
HCV inh = qHTS Assay for Inhibitors of Hepatitis C Virus (HCV) | Huh7.5.1 HCVcc-Cre infection, luciferase reporter, 44 h | Potency, µM (series often up to 41.8 µM), inactives show at the top dose activity change, negative = inhibition, hits mostly inhibitors | actives 3.4% (n = 340,000) | AID 651820, 2012; note: potency is the fitted concentration of half-maximal effect
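Infectious HCV cell culture screen: compound-treated cells (1,000/well, pre-plated 4 h) are infected with HCVcc-Cre at roughly 0.5 moi and grown 44 h. Infection is quantified by luciferase signal after 15 min substrate incubation at room temperature.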
FMDV inh = High Throughput Screening for Foot and Mouth Disease Virus Antivirals | Potency, µM (doses to about 57.9 µM), for inactives: at the highest dose activity change, negative = inhibition, actives largely listed as inhibitors | AID 1159524, 2015 | actives 1.2% (n = 410,000) | FMDV antiviral cell-based qHTS; calls by dose curve; tested in HEK293T cells; note: read-out not given here; potency is the fitted concentration of half-maximal effect; nearly all actives have a fitted effect of over 45% in size
HCMV inh = qHTS Assay for inhibitors of the human cytomegalovirus (HCMV) | HFF cells, HCMV-luciferase reporter, 72 h; stronger effect = lower value | activity change, negative = inhibition, % at 57.5 µM | actives 4.5% (n = 410,000) | AID 1259415, 2018; in the data active = activity change below about -60%; inconclusive = no clear call, values can overlap the other calls; inactive = above about -39%
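Two compound doses tested in HFFs infected with HCMV-luciferase, MOI 1 PFU/cell, 72 h at 37C. Lysate luminescence read with OneGlo; data normalized against buffer-only and 10uM Salinomycin inhibitor controls.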
AmpC inh no detg = qHTS Inhibitors of AmpC Beta-Lactamase (assay without detergent); P00811; AmpC nitrocefin hydrolysis, absorbance 480 nm, 0.0001% Triton; Potency, µM (titrated, usually from 57.1 µM), for inactives: at the highest dose activity change, negative = inhibition, usual class: inhibitors; actives 0.52% (n = 330,000);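 note: potency is the fitted concentration of half-maximal effect; plate controls were no compound for no effect and no enzyme for full effect; nearly all actives have a fitted effect of over 20% in size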
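AmpC (5.3 nM in the dispensed reagent) in 20 mM phosphate pH 7.0 with 0.01% (detergent screen) or 0.0001% Triton X-100 was preincubated with compounds for 15 min at room temperature. Nitrocefin was then added from an 800 uM solution, and hydrolysis was followed at 480 nm.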
Active calls of the source: *; ? = inconclusive; . = no result given; [ ] = another dose, or the depositor's remark. Unless noted, calls come from the whole dose curve; as a rule, active = well fitted curve in the direction sought with a large enough effect; inconclusive = small, poorly fitted or top-dose-only effect, or another doubt; inactive = no such curve, though single readings can be large; an effect the other way counts as inactive or inconclusive. Unless noted, % is set by controls: 0 for no effect and ±100 for the full control effect.

SMILES	AmpC inh detg	HCV inh	FMDV inh	HCMV inh	AmpC inh no detg
COc1ccc(-c2cc(-c3ccc(F)cc3)nc3c2COc2ccc(F)cc2-3)cc1	-3%	.	1%	33	.
CCC1CCCCN1C(=O)CSc1nc(N)cc(N)n1 (stereo unspecified)	-9%	2%	-4%	-65*	-22%
Cc1nc(-c2ccc(F)cc2)c(CC(=O)N(C)CC(=O)Nc2ccc(Cl)c(C(F)(F)F)c2)s1	.	-12%	?	29	.
CCOc1ccc(-n2c(-c3cccs3)nc3ccccc3c2=O)cc1	2%	?	?	-66*	-6%
CC1Sc2ccc(S(=O)(=O)CCC(=O)N3CCN(c4ccccc4F)CC3)cc2NC1=O (stereo unspecified)	-15%	?	?	-70*	17%
NC(=S)n1[nH]c(-c2ccc([N+](=O)[O-])cc2)c(N=Nc2ccc(O)cc2)c1=O	-17%	-18%	-27%	-36	-28%
CCOC(=O)CCc1ccc(NC(=O)/C=C/c2ccc([N+](=O)[O-])o2)cc1	.	?	25µM*	-15	.
Cn1cc(C(=O)c2ccc(Cl)cc2Cl)cc1C(=O)N/N=C(\N)COc1ccc(Cl)cc1Cl	1%	13µM*	?	?	-13%
Cc1ccc(C(=O)CCS(=O)(=O)c2ccc(F)cc2)cc1	5%	?	6%	-99*	-26%
CCc1ccc(C2CC(=O)c3c([nH]c(C(=O)OC4CCCCCC4)c3C)C2)cc1 (stereo unspecified)	-8%	.	-14%	-18	.
CC[C@]12CCCN3CCc4c(n(c5ccccc45)C(=O)C1)[C@@H]32	-2%	6.3µM*	-25%	47	2%
COc1ccc(-c2csc3ncnc(N4CCN(S(=O)(=O)c5ccc(C)c(C)c5)CC4)c23)cc1	-13%	11µM*	-26%	-1	-29%
CC1=[N+](C)c2ccc3ccccc3c2C1(C)C	-10%	?	?	-84*	-8%
Cc1cc(C)c(NC(=S)N2CCC(N(C)CC3CCCO3)CC2)c(C)c1 (stereo unspecified)	-1%	10%	-14%	-72*	-10%
CCCCNc1nc(Oc2ccc(=O)n(C)n2)nc(N2CCOCC2)n1	11%	.	-14%	41	.
O=C(C1=C[C@@H]2[C@H]3C(=O)N(c4cccc(Cl)c4)C(=O)[C@H]3[C@@H](C(=O)c3ccc(Cl)cc3)N2C=C1)c1ccccc1	-10%	7%	-1%	.	13µM*
CCOc1ccc(/C=N/NC(=S)NC2CC3C=CC2C3)cc1 (stereo unspecified)	-2%	?	-26%	?	-52%
O=C(NCc1cccc(Cl)c1)c1cnc(N2CCCCC2)c2ccccc12	7%	.	14%	54	.
COc1ccc(CNC(=O)c2cn(Cc3ccc(OC(C)=O)cc3)c(=O)s2)cc1	.	.	-8%	7	.
O=C(c1cccc(S(=O)(=O)NCc2ccc3c(c2)OCO3)c1)N1CCCC1	-7%	9%	19%	-20	-11%
Cc1cc(/C=C2\SC(=S)NC2=O)c(C)n1-c1ccc(O)cc1	-3%	-10%	-2%	-23	11µM*
COCCNC(=O)c1ccc(CN2CCc3ccccc3C2)cc1	-7%	-1%	-5%	-14	-19%
CC[n+]1c(/C=C/C=C/N(C(C)=O)c2ccccc2)sc2ccccc21	-15%	?	?	?	15%
COc1cc(F)ccc1CN1CCC(n2nccc2NC(=O)C2CCOC2)CC1 (stereo unspecified)	-9%	-2%	-5%	?	-11%
O=C(c1cc(-c2ccccc2)on1)N1CCN(c2ccccc2)CC1	?	8%	-1%	65	-4%
SMILES	AmpC inh detg	HCV inh	FMDV inh	HCMV inh	AmpC inh no detg
COc1ccc(-c2nn(-c3ccccc3)cc2C(=O)NC(=S)N2CCOCC2)cc1OC	0%	-2%	19%	-96*	-16%
Oc1ccccc1-c1nc(NCc2ccco2)c2ccccc2n1	?	3.2µM*	13%	2	-43%
CSc1ccccc1NC(=O)CN(C)C(=O)CNC(=O)c1ccc(Oc2ccccc2)cc1	.	.	-25%	3	.
Nc1ccccc1C#CC(=O)c1ccccc1	-6%	?	?	-100*	-23%
O=C(CCl)NC1CCCc2ccccc21 (stereo unspecified)	7%	13%	?	-109*	-9%
Cc1cccc(NC(=O)CSc2nc3ccccc3nc2N2CCCCC2)c1	-14%	1%	0%	-84*	-33%
O=C(CN1C(=O)c2ccccc2S1(=O)=O)NC1CCCCCC1	?	15%	53%	-75*	-6%
Cc1c(C(C)CCCO)oc(=O)c2c1Oc1c(C)c(C(C)C[C@H](C)O)oc(=O)c1C2 (stereo partly specified)	10%	-18%	-2%	-1	-5%
CCCCC(=O)NC(c1ccc(OC)cc1)c1ccc2cccnc2c1O (stereo unspecified)	.	.	-19%	-98*	.
Cc1ccc(NC(=O)c2cc(N3C(=O)C=CC3=O)ccc2N2CCOCC2)cc1	2%	10µM*	?	?	-3%
COC(=O)C1CCN(Cc2ccc3c(c2)CN(C(=O)C(C)N2CCOCC2)CCO3)CC1 (stereo unspecified)	.	.	-6%	.	.
COc1ccc(-c2cc(C(=O)N/N=C/c3ccc4c(c3)OCO4)c3ccccc3n2)c(OC)c1	?	?	-6%	-7	14%
COc1cc(CC(=O)OCC(=O)N2CC(C)CC(C)C2)cc(OC)c1OC (stereo unspecified)	3%	-6%	-12%	.	36%
CCCC(=O)NC(c1ccccc1Cl)c1ccc2cccnc2c1O (stereo unspecified)	-4%	2µM*	-6%	-97*	-26%
C(=NOCc1ccccc1)c1cccnc1	.	-1%	69%	-1	.
Cc1ccc(C(=O)Nc2nc3ccccc3c(=O)s2)cc1	?	8.9µM*	.	-23	-2%
Fc1ccc(/C=C2\CCCC3=C2NC(=S)NC3c2ccc(F)cc2)cc1 (stereo unspecified)	-14%	7%	.	.	14µM*
CN(CC(=O)NCc1ccc(F)cc1)S(=O)(=O)c1ccc(Br)s1	-2%	5%	0%	-71*	-9%
CCOC(=O)C1CCCN(C(=O)c2cnn(-c3ncc4c(n3)-c3ccccc3CC4)c2C)C1 (stereo unspecified)	.	.	16%	.	.
CCOc1ccc(S(=O)(=O)/N=C(/Nc2ccc(C(C)=O)cc2)c2ccccc2)cc1	.	?	26%	4	-13%
Cc1ccc(-n2nc3c(N4CCCC(C(=O)NCc5ccccc5C)C4)nnc(C)c3c2C)cc1 (stereo unspecified)	12%	.	11%	-64*	.
COC1OC(COCc2ccccc2)C2OC(C)(C)OC2C1O (stereo unspecified)	.	.	.	-23	.
Brc1ccc2nc(-c3ccco3)c(Cc3ccccc3)n2c1	.	.	-8%	97	.
O=C(COC(=O)CN1C(=O)COc2ccccc21)NC1CCCCC1	?	10%	-10%	-5	0%
COc1ccccc1Cn1c(C)c(C(=O)NCc2cccc(C)c2)sc1=O	.	.	-10%	-61*	.
